# Bioassay records: PubChem BioAssay, several laboratories
# A selection: hits, their analogues and other compounds. The true share with any hit is near 3.5%.
# BH1578 lux ind – induces V. cholerae light production without autoinducers. V. cholerae BH1578 lux reporter, luminescence, 6 h. activation, % at 18.7 µM. 350,000 tested, 0.16% active. AID 588436; in the data active means activation mostly above about 9.7%, no sharp cut-off; inconclusive means no clear call, values can overlap the other calls; inactive means mostly below about 3.7%
# Bead autofluor – flagged as autofluorescent in microsphere protease counterscreen; compound autofluorescence counterscreen, microsphere flow cytometry; stronger effect = higher value; 360,000 tested, 3.1% active; fluorescence intensity (test concentration not listed); in the data active means fluorescence intensity above about 16000; inconclusive means no clear call, values can overlap the other calls
# BoNT F protease – inhibitors of Botulinum neurotoxin F light chain protease. inhibition, % at 10 µM. Multiplex microsphere protease cleavage assay, flow cytometry. 360,000 tested, 0.22% active; in the data active means inhibition above about 35%, passing the limit was not always enough; inconclusive means no clear call, values can overlap the other calls; further: plate controls were buffer without enzyme for full effect and enzyme alone for no effect
# Anthrax LF prot – anthrax lethal factor protease inhibition. 360,000 tested, 0.12% active. AID 588501. multiplex microsphere protease cleavage assay, LF. P15917. inhibition, % at 10 µM; further: plate controls were buffer without enzyme for full effect and enzyme alone for no effect
# Target sequence (P15917 whole entry, looked up): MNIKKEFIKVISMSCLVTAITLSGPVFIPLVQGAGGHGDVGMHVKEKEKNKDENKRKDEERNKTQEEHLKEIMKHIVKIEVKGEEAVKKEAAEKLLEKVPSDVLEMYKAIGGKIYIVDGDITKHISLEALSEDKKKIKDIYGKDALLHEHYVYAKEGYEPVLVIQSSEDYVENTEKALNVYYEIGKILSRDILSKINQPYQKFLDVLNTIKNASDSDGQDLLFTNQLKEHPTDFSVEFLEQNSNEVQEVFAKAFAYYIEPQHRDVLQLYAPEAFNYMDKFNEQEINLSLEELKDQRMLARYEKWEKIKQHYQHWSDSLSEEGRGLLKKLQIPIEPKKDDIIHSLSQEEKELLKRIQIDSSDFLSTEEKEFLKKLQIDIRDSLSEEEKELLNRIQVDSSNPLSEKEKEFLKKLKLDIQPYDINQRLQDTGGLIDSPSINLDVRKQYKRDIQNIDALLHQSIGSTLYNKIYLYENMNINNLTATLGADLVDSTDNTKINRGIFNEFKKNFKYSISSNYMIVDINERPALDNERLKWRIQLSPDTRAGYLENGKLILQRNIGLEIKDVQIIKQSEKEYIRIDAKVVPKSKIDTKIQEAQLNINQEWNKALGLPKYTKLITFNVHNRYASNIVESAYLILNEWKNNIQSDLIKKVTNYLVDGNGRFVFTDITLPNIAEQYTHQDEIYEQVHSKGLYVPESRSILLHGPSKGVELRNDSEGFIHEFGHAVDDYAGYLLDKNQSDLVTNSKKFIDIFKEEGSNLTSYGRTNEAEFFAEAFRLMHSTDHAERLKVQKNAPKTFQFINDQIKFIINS
# BoNT-A LC inh2 – BoNT A light chain protease inhibition; AID 588499; inhibition, % at 10 µM; multiplex microsphere protease substrate cleavage, flow cytometry; 360,000 tested, 0.17% active; further: plate controls were buffer without enzyme for full effect and enzyme alone for no effect
# The depositor's hits bear a star; i = inactive; ? = inconclusive; . = not tested or not shown; + = active, no number. Unless noted, no stated cut-off is given here; in the data, active means inhibition above about 30%; inconclusive means no clear call, values can overlap the other calls; inactive means below that.
SMILES,BH1578 lux ind,Bead autofluor,BoNT F protease,Anthrax LF prot,BoNT-A LC inh2
COc1cc(-c2nnc(SCC(=O)NC3CCCC3)n2C)cc(OC)c1O,i,3894,-36.0,13.2,-3.6
CCC(C)(C(=O)Nc1ccc(OC)cc1)N(C)C(=O)Cn1nnnc1N (stereo unspecified),-0.1,6266,-6.4,-2.7,-1.0
O=C(CCCN1C(=O)CCC1=O)Nc1ccccc1F,-0.1,22328*,4.0,2.0,3.6
COc1cccc(/C=N/Nc2ncnc(N)c2[N+](=O)[O-])c1OC,5.3,21088*,8.2,1.9,4.7
CCn1c(SCc2nnc(-c3ccccc3)o2)nnc1-c1ccc(S(=O)(=O)N2CCCC2)cc1,i,23063*,-3.2,0.1,-1.3
COc1ccc(S(=O)(=O)N2CCCCCC2)cc1NC(=O)c1ccccc1,-1.3,5418,13.9,1.5,2.0
COc1ccc(-c2noc(CSc3nc4ccccc4c(=O)n3-c3ccccc3)n2)cc1,-1.4,21618*,-3.3,-1.6,-3.6
CC(C)CCNC(=O)CN(C(=O)Cn1nnc(-c2ccccc2F)n1)c1cccc2c1CCCC2,2.5,20259*,6.9,-10.0,3.7
CCOC(=O)C1CCCN(C(=O)C(C)Oc2ccc(Cl)cc2Cl)C1 (stereo unspecified),0.9,22441*,4.2,1.4,?
O=C(CN(C(=O)Cn1nnc(-c2ccccc2F)n1)c1cccc2c1CCCC2)NCc1ccccc1,-0.4,?,?,-11.9,?
CC(C)(C)C(=O)CN1CCN(C2c3ccccc3-c3ccccc32)CC1,-0.7,21967*,-7.7,-7.5,-5.7
COCCn1c(=S)[nH]c2cc(C(=O)NCCCN3CCOCC3)ccc2c1=O,-0.2,22856*,-2.0,-0.5,-1.7
CCNC(=O)n1nccc1C(C)Oc1cccc(C(F)(F)F)c1 (stereo unspecified),-2.9,21560*,0.2,-2.0,1.6
Cc1ccccc1-n1nc(C)c2cc(C(=O)N3CCOCC3)sc21,i,23082*,0.7,-0.6,?
Cc1cc(OCCN2CCOCC2)ccc1C(C)C,-0.9,3964,13.1,-3.3,4.3
O=C(CCCC(=O)OCC(F)(F)C(F)F)Nc1ccc(NC(=O)CCCC(=O)OCC(F)(F)C(F)F)cc1,-7.1,5783,-10.1,1.1,-1.1
Cc1ccc(C)c(NC(=O)CSc2nnc([C@@H](N)Cc3ccccc3)o2)c1,-12.5,24097*,-4.8,-3.9,-3.4
CC(C)(C)c1ccccc1OCCCCCNCCO,-0.2,18177*,10.2,-11.0,12.2
CCC(=NCCO)c1c(O)n(-c2ccc(Cl)cc2)c(=O)[nH]c1=O,-1.2,23929*,-6.1,-5.6,-2.9
O=C1/C(=C/c2cccc([N+](=O)[O-])c2)CCc2ccccc21,-0.6,2014,15.7,-3.7,1.8
O=[N+]([O-])c1cc2cccnc2c2ncccc12,-0.4,.,.,.,.
CCOc1ccc(NC(=O)COC(=O)c2cc(C)oc2C)cc1,-1.4,4695,-10.2,-2.2,-1.7
CCOC(=O)N1CCC(NC(=O)c2oc3c(c2C)-c2[nH]ncc2CC3)CC1,1.4,20954*,-4.7,-3.9,?
CS(=O)(=O)N1CCN(C(=O)c2c(F)cccc2F)CC1,0.5,23941*,-2.8,-0.7,-1.4
Cc1nnc(SC(C)C)n(N)c1=O,-0.2,5134,-9.6,-5.1,-2.0
SMILES,BH1578 lux ind,Bead autofluor,BoNT F protease,Anthrax LF prot,BoNT-A LC inh2
COc1ccc(-n2c(COc3ccc(C)cc3)nnc2SCc2ccc(C#N)cc2)cc1,2.0,19083*,-1.2,-2.3,1.2
O=C(O)CCc1ccc(-c2ccc(Br)cc2)o1,i,23745*,-2.8,-1.4,?
COCCCNCCCCOc1c(Cl)cc(C)cc1Br,i,22891*,-8.4,-4.3,?
C/C(=N/N1CCN(Cc2cccc3ccccc23)CC1)c1ccco1,-0.4,4271,?,-16.2,-1.8
CC(NCc1cc(Br)ccc1OCC(N)=O)C12CC3CC(CC(C3)C1)C2 (stereo unspecified),-0.4,21485*,?,-35.9,-67.9
Cc1nn(C)cc1C1C2=C(CC(C)(C)CC2=O)N(c2ccccc2)C2=C1C(=O)CC(C)(C)C2,i,3433,-7.1,4.0,0.4
CC(=O)c1c(C(C)=O)c(C)n(Cc2ccc3c(c2)OCO3)c1C,i,22217*,-12.1,-0.6,-7.4
Cc1nc2c(C(=O)N3CCN(c4ccccn4)CC3)cnn2c(C)c1Cc1cccc(Cl)c1,i,15278,2.0,-9.0,1.6
COC(=O)c1c(NC(=O)c2cccc(S(=O)(=O)N3CCN(C)CC3)c2)sc(C)c1C,-5.0,5423,-3.9,-1.6,-1.4
Cc1ccc(S(=O)(=O)CCC(=O)OC(C)C(=O)N2CCc3ccccc32)cc1 (stereo unspecified),-0.3,4663,6.6,10.1,1.3
CCc1cc(-c2n[nH]c(C)c2Oc2ccc(C(C)C)cc2)c(O)cc1O,i,22495*,-16.7,-5.0,?
Cc1ccc(-c2nn3c(C)nnc3c3ccccc23)cc1S(=O)(=O)NCCN1CCOCC1,1.0,22118*,-5.6,-2.5,-5.8
O=C(CN1CCCc2ccccc21)NC(=O)NCc1ccco1,i,17200*,-3.4,-4.3,-1.0
CCOc1ccccc1CNn1cnnc1SCC(=O)NC(C)(C)C,-0.4,3701,-6.5,-7.3,0.0
CCSc1nnc([C@@H](N)Cc2ccccc2)o1,-0.2,21095*,-5.1,-1.0,-3.6
Brc1ccc(Cn2c(-c3cncs3)nc3ccccc32)cc1,i,10760,-9.3,5.3,-0.9
Cc1ccc2nc(NC(=O)Cc3cccs3)sc2c1,-0.2,21273*,-6.2,0.0,-3.9
CCCCn1c(NCc2ccc(N(C)C)cc2)nc2ccccc21,-0.2,4687,-2.5,8.6,-0.6
O=c1cc2c(=O)oc3cc(O)c(O)oc3c2c(O)c1O,-8.3,3521,-6.6,-21.0,-3.2
CC(/C=N/NC(=O)c1ccncc1)=C\c1ccc(C(C)C)cc1,2.7,22320*,0.8,0.5,2.7
c1ccc(N2CCN(c3ccccc3)C2c2cccs2)cc1,-0.2,22528*,-7.1,-2.5,-1.4
CCOC(=O)C1CCN(C(=O)c2cccnc2Cl)CC1,-0.2,20039*,-0.9,-1.5,-0.1
CCCCOc1ccccc1NC(=O)CSc1nnnn1C(C)(C)C,-1.4,17476*,-5.3,-1.6,-3.6
c1ccc(Cc2nnc3sc(-c4ccccn4)nn23)cc1,-1.4,21625*,5.7,0.2,?
Cc1ccc(Sc2c([N+](=O)[O-])ncn2C)cc1,i,15373,1.6,-7.9,1.7
Cc1ccnc(NC(=O)c2ccc(OCc3c(C)noc3C)cc2)c1,-0.4,.,.,.,.
Cn1c(SCC(=O)Nc2ccc(N3CCOCC3)c(Cl)c2)nnc1C(O)c1ccccc1 (stereo unspecified),-0.4,7803,0.1,-0.6,-0.2
